# Experimental data as given in PMC7862700, “An all-to-all approach to the identification of sequence-specific readers for epigenetic DNA modifications on cytosine”.
# Experiments:
# Assay in all cases: DAPPL (digital affinity profiling via proximity ligation, sequencing); 10 mM Tris-HCl pH 7.5, 50 mM NaCl, 1 mM DTT, 4% glycerol, room temperature, 30 min; GST-TFs on glutathione beads, 16-mer random dsDNA library, 0.1% formaldehyde crosslink after washing; high values mean tight binding
# FLI1 = molecular target: T1, FLI1 (Homo sapiens, UniProt Q01543 1-452); conditions: protein: recombinant; tags: N-terminal GST; dsDNA, one strand shown
# T1 sequence: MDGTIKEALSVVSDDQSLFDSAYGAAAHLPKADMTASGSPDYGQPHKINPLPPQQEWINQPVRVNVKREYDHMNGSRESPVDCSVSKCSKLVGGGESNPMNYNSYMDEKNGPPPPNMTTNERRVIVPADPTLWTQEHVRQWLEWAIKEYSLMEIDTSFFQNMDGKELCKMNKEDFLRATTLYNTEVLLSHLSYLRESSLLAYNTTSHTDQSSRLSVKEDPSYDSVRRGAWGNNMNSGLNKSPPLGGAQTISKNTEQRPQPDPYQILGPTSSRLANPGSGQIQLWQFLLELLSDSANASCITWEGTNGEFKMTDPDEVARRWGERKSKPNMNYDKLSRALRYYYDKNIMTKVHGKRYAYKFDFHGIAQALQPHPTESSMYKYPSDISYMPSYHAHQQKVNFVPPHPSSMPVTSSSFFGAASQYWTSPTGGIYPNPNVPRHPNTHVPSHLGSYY
# How it was run: (§1)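 The binding signal reported is, for every hexamer, its read frequency for a factor over its read frequency for the tag-only sample. Reads came from pools of yeast-expressed, GST-fused human transcription factors on glutathione beads, barcoded with DNA and mixed with that sample, which were incubated with 200 nmole of a random double-stranded 16-mer DNA library in Tris/NaCl/DTT/glycerol buffer at room temperature for 30 min. After washing, the pools were crosslinked with 0.1% formaldehyde, proximity-ligated with BsaI/T4 ligase for 1 h at 37 °C, PCR-amplified and sequenced on an Illumina NextSeq500.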
# ELK1 = molecular target: T2, ELK1 (Homo sapiens, UniProt P19419 1-428); conditions: protein: recombinant; tags: N-terminal GST; dsDNA, one strand shown
# T2 sequence: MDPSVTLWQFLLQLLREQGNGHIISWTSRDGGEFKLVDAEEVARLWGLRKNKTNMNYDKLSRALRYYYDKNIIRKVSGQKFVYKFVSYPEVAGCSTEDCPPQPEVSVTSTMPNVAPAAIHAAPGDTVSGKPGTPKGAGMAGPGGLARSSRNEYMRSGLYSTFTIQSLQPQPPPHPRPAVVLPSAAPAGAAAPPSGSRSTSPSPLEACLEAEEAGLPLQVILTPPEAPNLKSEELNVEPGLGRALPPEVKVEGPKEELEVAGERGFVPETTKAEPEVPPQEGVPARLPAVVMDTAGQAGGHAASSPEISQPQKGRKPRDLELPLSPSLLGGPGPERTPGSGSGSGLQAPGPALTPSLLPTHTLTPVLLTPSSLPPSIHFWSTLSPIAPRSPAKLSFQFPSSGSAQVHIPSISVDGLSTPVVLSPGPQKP
# How it was run: as §1
# GABPA = molecular target: T3, GABPA (Homo sapiens, UniProt Q06546 1-454); conditions: protein: recombinant; tags: N-terminal GST; dsDNA, one strand shown
# T3 sequence: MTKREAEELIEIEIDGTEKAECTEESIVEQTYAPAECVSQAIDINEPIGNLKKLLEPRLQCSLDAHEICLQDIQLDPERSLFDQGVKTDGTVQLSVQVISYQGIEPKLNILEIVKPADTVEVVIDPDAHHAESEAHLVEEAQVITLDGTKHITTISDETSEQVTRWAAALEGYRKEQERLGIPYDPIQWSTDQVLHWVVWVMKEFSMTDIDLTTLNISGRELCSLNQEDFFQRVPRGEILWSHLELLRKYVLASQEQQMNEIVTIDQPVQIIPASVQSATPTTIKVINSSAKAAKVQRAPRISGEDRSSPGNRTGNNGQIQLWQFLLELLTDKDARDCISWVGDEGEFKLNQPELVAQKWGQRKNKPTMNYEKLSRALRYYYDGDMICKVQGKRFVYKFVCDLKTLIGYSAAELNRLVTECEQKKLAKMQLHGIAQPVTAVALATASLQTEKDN
# How it was run: as §1
# ERG = molecular target: T4, ERG (Homo sapiens, UniProt P11308 1-479); conditions: protein: recombinant; tags: N-terminal GST; dsDNA, one strand shown
# T4 sequence: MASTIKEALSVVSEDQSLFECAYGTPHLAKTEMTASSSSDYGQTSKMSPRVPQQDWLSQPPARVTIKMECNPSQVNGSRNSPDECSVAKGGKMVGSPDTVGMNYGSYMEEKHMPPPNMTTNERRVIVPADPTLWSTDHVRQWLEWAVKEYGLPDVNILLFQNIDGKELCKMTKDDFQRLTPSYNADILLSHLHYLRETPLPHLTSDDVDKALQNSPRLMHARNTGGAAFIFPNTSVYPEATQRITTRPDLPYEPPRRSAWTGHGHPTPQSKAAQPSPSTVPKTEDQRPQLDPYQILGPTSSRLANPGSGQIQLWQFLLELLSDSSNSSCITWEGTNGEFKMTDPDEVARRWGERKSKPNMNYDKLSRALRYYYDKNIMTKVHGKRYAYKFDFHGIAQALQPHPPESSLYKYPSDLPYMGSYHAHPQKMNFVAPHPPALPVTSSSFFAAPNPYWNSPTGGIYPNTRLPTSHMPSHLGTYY
# How it was run: as §1
# ELF1 = ELF1 (Homo sapiens, UniProt P32519 1-619); conditions: protein: recombinant; tags: N-terminal GST; dsDNA, one strand shown
# Chain of ELF1 (P32519 whole entry): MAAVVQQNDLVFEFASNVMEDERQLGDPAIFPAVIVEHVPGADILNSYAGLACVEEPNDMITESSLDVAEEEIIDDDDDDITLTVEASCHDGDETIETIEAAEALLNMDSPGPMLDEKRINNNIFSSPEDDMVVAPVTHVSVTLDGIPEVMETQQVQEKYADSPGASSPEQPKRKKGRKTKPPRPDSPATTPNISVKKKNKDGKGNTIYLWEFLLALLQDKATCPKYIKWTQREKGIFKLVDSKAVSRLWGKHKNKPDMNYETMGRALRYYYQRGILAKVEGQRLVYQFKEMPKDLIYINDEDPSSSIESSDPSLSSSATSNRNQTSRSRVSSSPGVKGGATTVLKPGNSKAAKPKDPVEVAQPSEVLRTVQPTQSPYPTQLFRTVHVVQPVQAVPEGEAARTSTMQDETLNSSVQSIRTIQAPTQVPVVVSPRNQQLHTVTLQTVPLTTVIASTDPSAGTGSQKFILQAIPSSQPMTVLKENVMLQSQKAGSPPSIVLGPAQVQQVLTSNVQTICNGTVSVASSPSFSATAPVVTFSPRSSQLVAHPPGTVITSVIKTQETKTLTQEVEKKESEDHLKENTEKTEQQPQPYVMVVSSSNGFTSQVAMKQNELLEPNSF
# How it was run: as §1
# EHF = molecular target: T5, EHF (Homo sapiens, UniProt Q9NZC4 1-300); conditions: protein: recombinant; tags: N-terminal GST; dsDNA, one strand shown
# T5 sequence: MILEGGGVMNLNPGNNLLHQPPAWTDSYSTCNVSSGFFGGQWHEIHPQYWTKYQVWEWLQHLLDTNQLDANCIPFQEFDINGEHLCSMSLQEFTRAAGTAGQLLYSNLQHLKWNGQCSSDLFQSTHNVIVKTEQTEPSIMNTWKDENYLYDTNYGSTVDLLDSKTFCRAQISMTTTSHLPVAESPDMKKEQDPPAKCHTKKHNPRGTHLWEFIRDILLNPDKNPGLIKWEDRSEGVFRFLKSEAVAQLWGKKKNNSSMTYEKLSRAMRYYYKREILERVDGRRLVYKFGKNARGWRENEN
# How it was run: as §1
# SPI1 = SPI1 (Homo sapiens, UniProt P17947 1-270); conditions: protein: recombinant; tags: N-terminal GST; dsDNA, one strand shown
# How it was run: as §1
# SPIB = SPIB (Homo sapiens, UniProt Q01892 1-262); conditions: protein: recombinant; tags: N-terminal GST; dsDNA, one strand shown
# Chain of SPIB (Q01892 whole entry): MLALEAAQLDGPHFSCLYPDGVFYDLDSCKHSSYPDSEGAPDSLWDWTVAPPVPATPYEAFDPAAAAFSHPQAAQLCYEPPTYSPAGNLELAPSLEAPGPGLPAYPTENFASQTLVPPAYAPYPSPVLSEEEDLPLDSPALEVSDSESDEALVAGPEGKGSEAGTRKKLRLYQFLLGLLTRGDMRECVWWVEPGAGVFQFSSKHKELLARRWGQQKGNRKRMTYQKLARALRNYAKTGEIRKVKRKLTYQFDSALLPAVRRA
# How it was run: as §1
# ELK3 = molecular target: T6, ELK3 (Homo sapiens, UniProt P41970 1-407); conditions: protein: recombinant; tags: N-terminal GST; dsDNA, one strand shown
# T6 sequence: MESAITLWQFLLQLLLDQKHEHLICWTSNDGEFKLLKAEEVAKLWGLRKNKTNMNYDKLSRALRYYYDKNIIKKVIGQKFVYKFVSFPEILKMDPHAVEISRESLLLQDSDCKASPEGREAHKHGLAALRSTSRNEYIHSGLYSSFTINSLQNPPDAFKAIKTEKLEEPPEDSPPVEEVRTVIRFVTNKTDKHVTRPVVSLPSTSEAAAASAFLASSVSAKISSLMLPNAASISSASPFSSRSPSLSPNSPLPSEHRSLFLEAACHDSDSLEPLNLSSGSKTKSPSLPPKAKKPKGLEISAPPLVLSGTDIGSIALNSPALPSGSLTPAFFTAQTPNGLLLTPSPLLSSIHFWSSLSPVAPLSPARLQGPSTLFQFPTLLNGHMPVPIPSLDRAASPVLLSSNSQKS
# How it was run: as §1
# FEV = molecular target: T7, FEV (Homo sapiens, UniProt Q99581 1-238); conditions: protein: recombinant; tags: N-terminal GST; dsDNA, one strand shown
# T7 sequence: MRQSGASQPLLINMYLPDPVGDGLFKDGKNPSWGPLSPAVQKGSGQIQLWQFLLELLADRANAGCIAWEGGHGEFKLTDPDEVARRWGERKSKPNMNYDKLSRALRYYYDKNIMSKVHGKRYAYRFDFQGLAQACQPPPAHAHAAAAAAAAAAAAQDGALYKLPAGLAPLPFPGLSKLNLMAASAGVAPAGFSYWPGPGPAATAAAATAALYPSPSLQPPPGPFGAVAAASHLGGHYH
# How it was run: as §1
# ETV5 = ETV5 (Homo sapiens, UniProt P41161 1-510); conditions: protein: recombinant; tags: N-terminal GST; dsDNA, one strand shown
# Chain of ETV5 (P41161 whole entry): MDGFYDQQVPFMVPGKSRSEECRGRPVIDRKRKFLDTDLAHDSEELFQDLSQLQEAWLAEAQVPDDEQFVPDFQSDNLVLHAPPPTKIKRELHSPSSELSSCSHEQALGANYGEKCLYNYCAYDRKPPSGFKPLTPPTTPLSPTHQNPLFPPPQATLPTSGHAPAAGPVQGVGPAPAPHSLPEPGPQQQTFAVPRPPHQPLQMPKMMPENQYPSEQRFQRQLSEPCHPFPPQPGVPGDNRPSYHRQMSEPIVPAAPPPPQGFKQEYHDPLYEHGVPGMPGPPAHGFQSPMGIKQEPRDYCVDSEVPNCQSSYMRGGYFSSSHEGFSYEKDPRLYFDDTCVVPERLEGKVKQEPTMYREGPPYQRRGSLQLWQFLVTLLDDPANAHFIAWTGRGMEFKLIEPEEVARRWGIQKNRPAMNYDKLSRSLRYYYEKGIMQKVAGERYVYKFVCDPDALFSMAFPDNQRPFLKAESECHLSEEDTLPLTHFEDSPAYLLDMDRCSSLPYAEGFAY
# How it was run: as §1
# HSF1 = HSF1 (Homo sapiens, UniProt Q00613 1-529); conditions: protein: recombinant; tags: N-terminal GST; chain copies: 3; dsDNA, one strand shown
# Chain of HSF1 (Q00613 whole entry): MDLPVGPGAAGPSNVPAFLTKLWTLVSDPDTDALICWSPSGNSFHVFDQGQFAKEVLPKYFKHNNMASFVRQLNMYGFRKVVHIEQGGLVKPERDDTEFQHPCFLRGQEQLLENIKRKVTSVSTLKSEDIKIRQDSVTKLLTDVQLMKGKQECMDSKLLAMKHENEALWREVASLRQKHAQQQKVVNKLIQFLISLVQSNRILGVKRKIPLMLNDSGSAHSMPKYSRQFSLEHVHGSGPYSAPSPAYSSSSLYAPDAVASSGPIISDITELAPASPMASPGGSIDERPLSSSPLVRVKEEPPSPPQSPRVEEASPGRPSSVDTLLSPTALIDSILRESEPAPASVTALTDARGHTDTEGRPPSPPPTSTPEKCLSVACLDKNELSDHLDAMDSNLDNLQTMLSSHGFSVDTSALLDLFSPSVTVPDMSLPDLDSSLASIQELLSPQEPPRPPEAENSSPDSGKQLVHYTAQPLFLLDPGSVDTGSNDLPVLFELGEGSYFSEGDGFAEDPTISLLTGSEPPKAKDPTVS
# How it was run: as §1
# SPIC = molecular target: T8, SPIC (Homo sapiens, UniProt Q8N5J4 1-248); conditions: protein: recombinant; tags: N-terminal GST; dsDNA, one strand shown
# T8 sequence: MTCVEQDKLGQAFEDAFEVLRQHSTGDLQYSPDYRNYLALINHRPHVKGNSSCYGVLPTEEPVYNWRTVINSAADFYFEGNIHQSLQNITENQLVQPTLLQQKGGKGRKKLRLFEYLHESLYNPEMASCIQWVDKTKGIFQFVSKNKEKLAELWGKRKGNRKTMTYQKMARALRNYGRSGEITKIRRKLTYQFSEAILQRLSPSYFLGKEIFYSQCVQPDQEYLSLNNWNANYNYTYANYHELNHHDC
# How it was run: as §1
# ELF4 = ELF4 (Homo sapiens, UniProt Q99607 1-663); conditions: protein: recombinant; tags: N-terminal GST; dsDNA, one strand shown
# Chain of ELF4 (Q99607 whole entry): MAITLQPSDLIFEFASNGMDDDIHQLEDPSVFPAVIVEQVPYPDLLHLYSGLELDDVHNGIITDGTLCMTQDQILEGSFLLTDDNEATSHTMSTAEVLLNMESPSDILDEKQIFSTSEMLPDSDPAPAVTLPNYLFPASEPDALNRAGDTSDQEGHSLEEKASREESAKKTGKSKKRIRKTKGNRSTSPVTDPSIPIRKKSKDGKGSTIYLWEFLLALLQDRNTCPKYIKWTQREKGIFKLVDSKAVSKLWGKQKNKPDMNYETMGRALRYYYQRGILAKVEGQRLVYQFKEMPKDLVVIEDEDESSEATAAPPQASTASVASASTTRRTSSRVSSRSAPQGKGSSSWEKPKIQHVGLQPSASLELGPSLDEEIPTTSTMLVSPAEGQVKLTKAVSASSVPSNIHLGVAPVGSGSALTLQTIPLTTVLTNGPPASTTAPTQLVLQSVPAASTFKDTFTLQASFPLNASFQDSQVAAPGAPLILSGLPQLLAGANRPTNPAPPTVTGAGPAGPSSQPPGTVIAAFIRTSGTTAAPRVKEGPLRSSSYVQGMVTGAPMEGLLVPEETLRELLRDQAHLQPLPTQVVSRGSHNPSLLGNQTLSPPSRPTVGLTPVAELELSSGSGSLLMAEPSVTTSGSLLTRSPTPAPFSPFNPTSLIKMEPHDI
# How it was run: as §1
# ELK4 = molecular target: T9, ELK4 (Homo sapiens, UniProt P28324-2 1-405); conditions: protein: recombinant; tags: N-terminal GST; dsDNA, one strand shown
# T9 sequence: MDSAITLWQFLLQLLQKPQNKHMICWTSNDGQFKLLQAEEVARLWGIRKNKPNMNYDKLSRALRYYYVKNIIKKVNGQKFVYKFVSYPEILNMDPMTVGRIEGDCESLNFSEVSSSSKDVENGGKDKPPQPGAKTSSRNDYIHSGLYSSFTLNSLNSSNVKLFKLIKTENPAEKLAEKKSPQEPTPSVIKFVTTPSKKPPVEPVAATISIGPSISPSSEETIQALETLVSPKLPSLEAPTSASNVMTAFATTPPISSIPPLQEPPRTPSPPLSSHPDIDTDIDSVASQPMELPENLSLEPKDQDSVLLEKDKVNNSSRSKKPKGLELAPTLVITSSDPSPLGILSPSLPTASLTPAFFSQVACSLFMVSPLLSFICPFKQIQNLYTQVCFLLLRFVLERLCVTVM
# How it was run: as §1
# ELF3 = molecular target: T10, ELF3 (Homo sapiens, UniProt P78545 1-371); conditions: protein: recombinant; tags: N-terminal GST; dsDNA, one strand shown
# T10 sequence: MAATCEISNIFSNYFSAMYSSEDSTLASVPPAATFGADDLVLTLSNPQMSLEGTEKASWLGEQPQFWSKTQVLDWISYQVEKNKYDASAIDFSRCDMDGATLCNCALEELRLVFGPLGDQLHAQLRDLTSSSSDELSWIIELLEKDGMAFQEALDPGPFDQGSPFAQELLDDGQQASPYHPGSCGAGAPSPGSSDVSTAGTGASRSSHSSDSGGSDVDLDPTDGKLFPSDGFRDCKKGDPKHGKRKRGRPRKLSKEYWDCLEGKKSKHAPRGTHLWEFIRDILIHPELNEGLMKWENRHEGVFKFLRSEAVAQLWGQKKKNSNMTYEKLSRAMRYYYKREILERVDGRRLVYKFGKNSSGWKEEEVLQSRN
# How it was run: as §1
# CRX = CRX (Homo sapiens, UniProt O43186 1-299); conditions: protein: recombinant; tags: N-terminal GST; dsDNA, one strand shown
# Chain of CRX (O43186 whole entry): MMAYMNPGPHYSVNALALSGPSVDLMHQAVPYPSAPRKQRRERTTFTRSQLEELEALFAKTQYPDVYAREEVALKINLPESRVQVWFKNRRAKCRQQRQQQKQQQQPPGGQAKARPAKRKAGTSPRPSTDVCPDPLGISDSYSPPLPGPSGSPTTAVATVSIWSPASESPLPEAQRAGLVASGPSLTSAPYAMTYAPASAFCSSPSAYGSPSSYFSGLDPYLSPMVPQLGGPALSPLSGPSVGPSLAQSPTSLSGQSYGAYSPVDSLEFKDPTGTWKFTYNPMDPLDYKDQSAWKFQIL
# How it was run: as §1
# ETV1 = ETV1 (Homo sapiens, UniProt P50549 1-477); conditions: protein: recombinant; tags: N-terminal GST; dsDNA, one strand shown
# Chain of ETV1 (P50549 whole entry): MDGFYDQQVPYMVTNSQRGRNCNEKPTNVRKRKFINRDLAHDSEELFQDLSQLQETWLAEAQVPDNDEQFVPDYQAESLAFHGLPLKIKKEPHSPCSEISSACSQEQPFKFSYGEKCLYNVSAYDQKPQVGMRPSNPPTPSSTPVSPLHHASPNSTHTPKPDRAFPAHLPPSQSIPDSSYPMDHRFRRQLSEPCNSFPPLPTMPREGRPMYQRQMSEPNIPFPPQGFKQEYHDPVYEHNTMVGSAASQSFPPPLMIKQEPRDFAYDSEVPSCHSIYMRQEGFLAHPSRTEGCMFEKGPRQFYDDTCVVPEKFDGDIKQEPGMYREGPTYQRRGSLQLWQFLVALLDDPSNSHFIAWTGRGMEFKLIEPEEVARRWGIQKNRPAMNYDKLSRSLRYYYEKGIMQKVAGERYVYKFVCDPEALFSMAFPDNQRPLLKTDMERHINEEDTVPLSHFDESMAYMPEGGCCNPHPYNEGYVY
# How it was run: as §1
sequence,measurement,setting,value
GGTACT,binding signal,FLI1,"1.25 fold enrichment (6-mer frequency, TF over GST control)"
same,binding signal,ELK1,"1.21 fold enrichment (6-mer frequency, TF over GST control)"
same,binding signal,GABPA,"1.31 fold enrichment (6-mer frequency, TF over GST control)"
same,binding signal,ERG,"1.24 fold enrichment (6-mer frequency, TF over GST control)"
same,binding signal,ELF1,"1.32 fold enrichment (6-mer frequency, TF over GST control)"
same,binding signal,EHF,"1.25 fold enrichment (6-mer frequency, TF over GST control)"
same,binding signal,SPI1,"1.19 fold enrichment (6-mer frequency, TF over GST control)"
same,binding signal,SPIB,"1.15 fold enrichment (6-mer frequency, TF over GST control)"
same,binding signal,ELK3,"1.35 fold enrichment (6-mer frequency, TF over GST control)"
same,binding signal,FEV,"1.28 fold enrichment (6-mer frequency, TF over GST control)"
same,binding signal,ETV5,"1.39 fold enrichment (6-mer frequency, TF over GST control)"
same,binding signal,HSF1,"1.05 fold enrichment (6-mer frequency, TF over GST control)"
same,binding signal,SPIC,"1.24 fold enrichment (6-mer frequency, TF over GST control)"
same,binding signal,ELF4,"1.24 fold enrichment (6-mer frequency, TF over GST control)"
same,binding signal,ELK4,"1.19 fold enrichment (6-mer frequency, TF over GST control)"
same,binding signal,ELF3,"1.03 fold enrichment (6-mer frequency, TF over GST control)"
same,binding signal,CRX,"1.05 fold enrichment (6-mer frequency, TF over GST control)"
same,binding signal,ETV1,"1.26 fold enrichment (6-mer frequency, TF over GST control)"
